Screening data as filed in PubChem.
POLH inh = blocks human DNA polymerase eta activity; Q9Y253; 390,000 tested, 1.2% active; Potency, µM (series often up to 114 µM), inactives show top-dose activity change, negative = inhibition, usual class: inhibitors; AID 588591; recombinant Pol eta, fluorescent DNA replication assay; note: % is set by controls: 0 for no effect and ±100 for the full control effect
Target sequence (Q9Y253 whole entry, looked up): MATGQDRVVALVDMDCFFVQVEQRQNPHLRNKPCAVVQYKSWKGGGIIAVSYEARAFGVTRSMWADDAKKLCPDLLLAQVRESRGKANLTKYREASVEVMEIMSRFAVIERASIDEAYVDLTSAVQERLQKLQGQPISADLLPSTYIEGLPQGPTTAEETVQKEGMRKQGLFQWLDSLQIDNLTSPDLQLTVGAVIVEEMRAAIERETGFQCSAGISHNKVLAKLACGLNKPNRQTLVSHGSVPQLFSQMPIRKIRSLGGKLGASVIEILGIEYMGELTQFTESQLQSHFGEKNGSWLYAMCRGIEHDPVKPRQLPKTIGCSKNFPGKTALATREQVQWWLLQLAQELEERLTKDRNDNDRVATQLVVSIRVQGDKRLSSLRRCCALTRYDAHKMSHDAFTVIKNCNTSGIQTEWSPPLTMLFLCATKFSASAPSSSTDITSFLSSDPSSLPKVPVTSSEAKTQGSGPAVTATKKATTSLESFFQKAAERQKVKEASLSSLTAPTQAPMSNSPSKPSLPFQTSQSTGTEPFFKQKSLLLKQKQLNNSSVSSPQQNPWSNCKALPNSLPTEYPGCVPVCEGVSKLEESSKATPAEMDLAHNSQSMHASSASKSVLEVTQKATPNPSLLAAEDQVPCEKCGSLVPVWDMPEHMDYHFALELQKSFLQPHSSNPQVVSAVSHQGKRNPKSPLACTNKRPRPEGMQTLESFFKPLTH
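Pol eta at 10 nM preincubated with compounds 15 min at room temperature; reaction started with fluorescent substrate (50 nM final) and read kinetically at 0 and 10 min.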
L3MBTL1 block = inhibitors of human L3MBTL1; Q9Y468; AlphaScreen L3MBTL1–H3K9me1 peptide binding; Potency, µM (top dose mostly 57.1 µM), without a hit: top-dose activity, negative = inhibition, usual class: inhibitors; 230,000 tested, 0.66% active; AID 485360; note: % is set by controls: 0 for no effect and ±100 for the full control effect; nearly all actives have a fitted effect of over 60% in size
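First, the protein-peptide complex forms for 30 min at room temperature (L3MBTL1 50 nM, biotinylated H3K9me1 peptide 75 nM). Next, compounds are pin-transferred and incubated 30 min. Finally, AlphaScreen beads are added and read after 30 min.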
Pol kappa inh = DNA polymerase kappa (human) inhibition; Q9UBT6; purified Pol kappa, fluorescent DNA synthesis assay, 10 min; Potency, µM (doses to about 107 µM), for the others: top-dose activity, negative = inhibition, most hits filed as inhibitors; 400,000 tested, 0.53% active; note: % is set by controls: 0 for no effect and ±100 for the full control effect
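Inhibition of 10 nM Pol kappa is measured by a fluorescent read-out at 0 and 10 min following addition of 50 nM substrate (final), with a 15-min room-temperature compound preincubation.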
POLI inh = blocks human DNA polymerase iota activity; Q9UNA4; Pol iota fluorescent replication assay, 10 min; Potency, µM (series often up to 115 µM), for inactives: at the top dose activity, negative = inhibition, actives largely listed as inhibitors; 390,000 tested, 1% active; AID 588590
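Pol iota at 10 nM preincubated 15 min with compounds at room temperature; reaction started with fluorescent substrate, 50 nM final. Fluorescence read kinetically at 0 and 10 min; buffer-only wells as negative control.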
POLB inh = blocks human DNA polymerase beta activity; P06746; Pol beta primer extension/strand displacement, fluorescence kinetic; Potency, µM (doses to about 114 µM), for inactives: at the top dose activity change, negative = inhibition, hits mostly inhibitors; 340,000 tested, 1.3% active; note: % is set by controls: 0 for no effect and ±100 for the full control effect
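Pol beta (10 nM) and compounds were preincubated 15 min at room temperature, then 50 nM substrate (final) started primer extension/strand displacement. Reads were taken at 0 and 10 min; concentration-response data were fitted to a four-parameter Hill equation.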
An asterisk follows results filed as active; ? = inconclusive; nt = no result given; [ ] = another dose, or the depositor's remark. Sampled rows, rich in hits. Any-hit rate of the full collection: about 2.4%. Calls come from the whole dose curve; as a rule, active = well fitted curve in the direction sought with a large enough effect; inconclusive = small, poorly fitted or top-dose-only effect, or another doubt; inactive = no such curve, though single readings can be large; an effect the other way counts as inactive or inconclusive. Potency is the fitted concentration of half-maximal effect.

SMILES	POLH inh	L3MBTL1 block	Pol kappa inh	POLI inh	POLB inh
CSc1ncc(C(=O)NCc2ccc(C)cc2)c(-c2ccccc2)n1	-7%	nt	0%	-12%	1%
Cn1c(=O)c2cc(C(=O)NC3CCCCCC3)sc2c2ccccc21	?	nt	-14%	-7%	8.9µM*
COc1ccc(CN(Cc2ccccc2)C(=O)c2cccc(C#N)c2)cc1COc1ccc(NC(C)=O)cc1	nt	nt	7%	-1%	nt
Cc1c2ccccc2nc2c(F)c(NC(C)C)c(F)c(F)c12	-3%	32%	?	18µM*	3%
Oc1ccc(/C=N/N(c2ccccc2)c2ccccc2)c(O)c1O	nt	nt	nt	nt	5µM*
COc1cc(Br)c(Br)cc1N	-25%	3.5µM*	-21%	24%	33%
CCc1c(C)[nH]n(-c2ccc(Oc3ccccc3)c(S(=O)(=O)O)c2)c1=O	11µM*	?	35µM*	18µM*	25µM*
COc1cccc(C(C[N+](=O)[O-])c2c(C)[nH]n(-c3ccccc3)c2=O)c1 (configuration not stated)	-11%	nt	-4%	2.5µM*	27%
CC(=O)c1cccc(NS(=O)(=O)c2cc3c(cc2C)n(C)c(=O)c(=O)n3C)c1	-24%	nt	-1%	24%	0%
CC(=C/c1ccccc1)/C=N/NC(=O)c1ccc2nc[nH]c2c1	-4%	-7%	0%	13%	32µM*
CCN(CC)c1ccc2nc3c4ccccc4c(=O)cc-3oc2c1	-24%	nt	-16%[60.1 µM]	60%	?
Fc1ccc(-c2cc(-c3nc(-c4cccc(Cl)c4)no3)[nH]n2)cc1	0%	nt	-24%	-8%	-8%
CC12CCC(C(=O)N(CSC(=S)N/N=C\c3ccccc3O)C1=O)C2(C)C (configuration not stated)	-4%	5.6µM*	-4%	2%	1%
COc1ccccc1NC(=O)COC(=O)c1ccc([N+](=O)[O-])s1	?	?	-33%	79µM*	7.1µM*
CCOc1cccc(C=NNc2ccc(S(=O)(=O)Nc3ccccc3C(=O)O)cc2[N+](=O)[O-])c1O	-29%	?	7%	8%	nt
O=C(COC(=O)c1cc(Cl)cc(Cl)c1)NCc1ccco1	56µM*	-12%	?	?	nt
CCc1ccc(NC(=O)CS(=O)CC(=O)Nc2ccc(N3CCOCC3)cc2)cc1 (configuration not stated)	?	nt	-11%	?	22µM*
Cc1ccc(S(=O)(=O)N2CCN(C(=O)c3cccc(-n4cccc4)c3)CC2)cc1	18µM*	?	79µM*	22µM*	nt
CCOC(=O)C1=C(O)/C(=C/c2ccccn2)SC1=Nc1ccc(Cl)cc1	-5%	-13%	-2%	3%	27%
Cc1ccc(NC(=O)C2CCN(c3nnc(C)c4c(C)n(-c5ccccc5)nc34)CC2)cc1Cl	-11%	nt	4%	6%	-11%
Cc1ncc(CO)c2c1Oc1nc(-c3ccccc3F)nc(SCC(=O)N(C)c3ccccc3)c1C2	79µM*	nt	-8%	?	15%
CC(C)CCn1c(SCc2ccc(F)cc2Cl)nc2ccsc2c1=O	11%	nt	-6%[60.1 µM]	16%	0%
Cc1ncc(CO)c(/C=N/NC(=S)Nc2ccc(F)cc2)c1O	?	14µM*	-10%	3%	-11%
O=S(=O)(c1ccc(-c2ccon2)s1)N1CCCC1	-16%	3%	2%	45%	5%
O=C(Cc1ccc(S(=O)(=O)N2CCCC2)s1)N1CCN(c2ccccc2)CC1	-9%	?	0%	55%	32µM*
SMILES	POLH inh	L3MBTL1 block	Pol kappa inh	POLI inh	POLB inh
Cc1ccc(-n2c(=O)[nH]c3cc(C(=O)NCc4ccccc4)ccc3c2=O)cc1	-8%	nt	-11%	11%	19%
O=C(COc1ccc(Cl)cc1)OCc1cc(=O)n2nc(-c3cccs3)sc2n1	?	nt	-22%	?	25µM*
Cc1ccc(OCC(=O)Nc2ccc3nc(SCC(=O)N4CCOCC4)sc3c2)cc1C	-22%	nt	-2%	34%	-9%
CC(C)CCCC(C)CCCC(C)CCCCC(C)CCCC(C)CCCC(C)C (configuration not stated)	nt	nt	2%[60.1 µM]	nt	nt
CN1C2CCC1/C(=C/c1cccn1C)C(=O)/C2=C\c1cccn1C	?	4.5µM*	-11%	75%	?
O=C(Cn1c(-c2cccs2)cc2ccccc21)NCCCN1CCN(c2cccc(Cl)c2)CC1	-5%	nt	-15%	5%	3%
CCCOc1ccc(C2C(=O)N(C3CCCCC3)CC(=O)N2CCC2=CCCCC2)cc1OC (configuration not stated)	-13%	nt	-2%[60.1 µM]	3%	4%
COc1ccc(CN(Cc2ccccc2)C(=O)c2ccc(NC(C)=O)cc2)cc1COc1ccc(NC(C)=O)cc1	nt	nt	-22%	26%	nt
O=C(Nc1cccc(-c2nc3cccnc3s2)c1)C1c2ccccc2Oc2ccccc21	8.9µM*	-3%	-6%	-74%	-15%
COc1cc2c(NC3CCN(C)CC3)nc(N3CCCCC3)nc2cc1OCCOCCN1CCCC1	nt	nt	-19%	?	nt
COCCC(=O)N1CCc2c([nH]c3ccccc23)C1C(C)(C)C (configuration not stated)	-5%	-9%	7%	29%	-11%
CCn1c2ccccc2c2cc(/C=N/n3c(-c4cc(C)[nH]n4)n[nH]c3=S)ccc21	?	-24%	-17%	?	50µM*
Nc1ccn([C@@H]2O[C@H](CO)[C@H](O)C2(F)F)c(=O)n1	nt	nt	-2%[19.4 µM]	nt	nt
CN(CC(=O)Nc1cccc(F)c1)C(=O)c1ccc(OCc2cn3ccccc3n2)cc1	-17%	?	-29%	45µM*	nt
O=C1C=CC(=O)c2c(O)c(Cl)c(Cl)c(O)c21	nt	nt	7.1µM*	nt	nt
Cc1cccc(-c2nc3c(c(SCC(=O)N4CCOCC4)n2)Cc2c(CO)cnc(C)c2O3)c1	?	nt	-1%	?	-17%
Cc1ccc(-c2nc3ccc(C(=O)O)cc3nc2-c2ccc(C)cc2)cc1	0%	1%	-18%	5%	14%
O=C(O)C1CC(c2ccc(F)cc2)=NO1 (configuration not stated)	-2%	nt	-11%	-3%	7.9µM*
O=C(COC(=O)/C=C/c1ccc(Br)o1)Nc1ccccc1F	nt	?	nt	nt	25µM*
CCOCC(=O)Nc1cccc(-c2nc3cccnc3s2)c1C	-16%	6%	-3%	25%	0%
CC(=O)O[C@]1(C(C)=O)CC[C@H]2C3C=C(Cl)C4=CC(=O)[C@@H]5C[C@H]5[C@]4(C)C3CC[C@@]21C (some centres not stated)	-6%[57.1 µM]	nt	nt	?	?
CN(C)C1C(=O)C(C(N)=O)=C(O)[C@@]2(O)C(=O)C3=C(O)c4c(O)ccc(Cl)c4C(O)[C@H]3C[C@@H]12 (some centres not stated)	nt	nt	-14%[60.1 µM]	nt	nt
S=c1[nH]nc(-c2cc(-c3ccccc3)n[nH]2)n1/N=C/c1ccc(Cl)c(Cl)c1	?	-18%	?	?	22µM*
C[C@@]1(C(=O)O)NCCc2cc(O)c(O)cc21	nt	nt	1.8µM*	nt	nt
